Seven compounds from PubChem BioAssay (NCATS) can be followed below.

Values without a mark were called inactive. Records with an inconclusive call do not appear. The source made the active and inactive calls. Unless noted, calls come from the whole dose curve; as a rule, active = well fitted curve in the direction sought with a large enough effect; inconclusive = small, poorly fitted or top-dose-only effect, or another doubt; inactive = no such curve, though single readings can be large; an effect the other way counts as inactive or inconclusive. A value given as a limit tells only on which side of the number the result lay.

In test [1] the target is Lysosomal acid glucosylceramidase (Homo sapiens) (UniProt P04062). As to the kind of experiment: Glucocerebrosidase-p2 (AID 348; in the data active = potency below about 10 µM; note: potency is the fitted concentration of half-maximal effect). The settings on record: purified GBA, blue fluorogenic substrate, 40 min. The method, boiled down: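 Normal human glucocerebrosidase (0.2 nM) with blue fluorogenic substrate (80 uM final) in citrate/phosphate pH 5.9 with 10mM sodium taurocholate, 0.01% tween-20; 40 min RT, NaOH/glycine stop; fluorescence Ex 365/Em 440; AC50 from a titration from 0.6 nM upwards.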
Sequence of Lysosomal acid glucosylceramidase (Homo sapiens) (P04062 whole entry, looked up): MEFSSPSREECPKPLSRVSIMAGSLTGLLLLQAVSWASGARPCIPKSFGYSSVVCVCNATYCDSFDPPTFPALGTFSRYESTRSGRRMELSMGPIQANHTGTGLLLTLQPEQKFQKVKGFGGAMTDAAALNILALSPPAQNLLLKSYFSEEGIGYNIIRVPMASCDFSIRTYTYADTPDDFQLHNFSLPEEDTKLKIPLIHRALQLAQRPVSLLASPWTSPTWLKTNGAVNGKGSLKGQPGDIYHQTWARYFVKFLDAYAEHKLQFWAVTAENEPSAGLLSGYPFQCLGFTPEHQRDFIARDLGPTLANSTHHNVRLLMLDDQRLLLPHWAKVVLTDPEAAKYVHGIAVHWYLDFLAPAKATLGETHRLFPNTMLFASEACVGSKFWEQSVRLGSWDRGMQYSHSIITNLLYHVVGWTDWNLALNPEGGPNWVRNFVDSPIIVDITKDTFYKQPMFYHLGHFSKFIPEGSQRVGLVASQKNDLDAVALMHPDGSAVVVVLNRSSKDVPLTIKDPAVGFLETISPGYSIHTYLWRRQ

Test [2] has as its target Cytochrome P450 1A2 (Homo sapiens) (UniProt P05177). As to the kind of experiment: p450-cyp1a2 (AID 410; calls by dose curve; note: potency is the fitted concentration of half-maximal effect;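 for activity change, negative = inhibition: -100% = full effect of reference inhibitor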). The settings on record: recombinant CYP1A2, luciferin-ME demethylation, luminescence; series mostly up to 57 µM. The method, boiled down: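 Read-out is luminescence from luciferin produced by CYP1A2 demethylation of Luciferin-ME (100uM, at Km). Detection reagent stopped the 60 min NADPH-dependent reaction; signals were normalized to 57 uM furafylline.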

A short description of test [3]: NFAT Signaling Pathway (AID 444; active = well fitted curve in either direction with a large enough effect, not every such curve was filed as active;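 note: carbachol stimulus at about its EC50 of 1 µM final; % is set by controls: 0 for no effect and ±100 for the full control effect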). The settings on record: Jurkat NFAT-bla M1, carbachol, beta-lactamase ratio, 5 h; at 7.69 µM (top of the series) unless noted. The method, boiled down:
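Jurkat cells with NFAT-driven β-lactamase reporter and co-expressed M1 receptor, stimulated with carbachol (final 1 uM, ~EC50), compound titration, 5 h at 37 °C. CCF4 loaded 1 h at RT; 460/530 nm ratio gave %activity and AC50.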

The nature of test [4]: Stat Signaling Pathway (AID 446; active = well fitted curve in either direction with a large enough effect, not every such curve was filed as active;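 note: ME-180 cervical cancer cells given 40 pM IL-6 alongside compound; SIE-controlled beta-lactamase reporter measured as 460/530 nm FRET emission ratio; % is set by controls: 0 for no effect and ±100 for the full control effect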). The settings on record: ME-180 SIE beta-lactamase reporter, IL-6 stimulated, 5 h; at 7.69 µM (top of the series) unless noted. In outline:
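Emission at 460 and 530 nm (excitation 405 nm) reports SIE-controlled beta-lactamase in ME-180 cells. Cells received compound with 40 pM IL-6 for 5 hrs at 37 C; data scaled between 300 pM IL-6 and 125 nM JAK-inhibitor controls.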

Test [5] deals with Glucocorticoid receptor (Homo sapiens) (UniProt P04150). The test can be described thus: GR-GFP Redistribution (AID 450;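 active = compounds whose dose series gives a full or clear partial fitted curve of increased nuclear translocation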; note: potency is the fitted concentration of half-maximal effect). The settings on record: U2OS GR-GFP nuclear translocation, laser cytometry, 2 h.
Sequence of Glucocorticoid receptor (Homo sapiens) (P04150 whole entry, looked up, the tested form may be a part): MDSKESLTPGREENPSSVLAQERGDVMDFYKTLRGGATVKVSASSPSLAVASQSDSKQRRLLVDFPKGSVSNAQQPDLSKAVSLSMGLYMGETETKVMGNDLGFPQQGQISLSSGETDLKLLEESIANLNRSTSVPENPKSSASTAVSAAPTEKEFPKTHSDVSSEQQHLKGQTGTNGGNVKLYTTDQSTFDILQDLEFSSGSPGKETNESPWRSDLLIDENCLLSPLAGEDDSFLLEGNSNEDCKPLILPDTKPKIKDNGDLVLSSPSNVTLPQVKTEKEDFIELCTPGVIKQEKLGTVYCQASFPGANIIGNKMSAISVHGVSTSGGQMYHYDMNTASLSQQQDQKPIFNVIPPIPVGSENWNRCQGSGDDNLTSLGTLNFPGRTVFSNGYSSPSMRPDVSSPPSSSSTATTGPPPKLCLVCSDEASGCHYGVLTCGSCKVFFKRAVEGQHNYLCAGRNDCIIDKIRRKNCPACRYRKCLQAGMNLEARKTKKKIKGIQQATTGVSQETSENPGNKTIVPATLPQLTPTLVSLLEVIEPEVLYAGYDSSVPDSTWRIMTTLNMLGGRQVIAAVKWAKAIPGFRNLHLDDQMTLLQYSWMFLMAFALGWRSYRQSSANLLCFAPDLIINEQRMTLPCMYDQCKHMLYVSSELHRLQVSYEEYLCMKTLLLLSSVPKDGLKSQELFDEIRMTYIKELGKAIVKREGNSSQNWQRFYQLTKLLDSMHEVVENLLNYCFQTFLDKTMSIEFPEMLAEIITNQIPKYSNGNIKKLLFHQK
For test [6] the target is unchanged. The test can be described thus: GR-EFC Redistribution (AID 451; calls by dose curve; note: potency is the fitted concentration of half-maximal effect). The settings on record: CHO-K1 GR-EFC translocation, beta-gal luminescence, 2 h. In outline: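 CHO-K1 cells expressing nuclear EA and GR-ED fragments of b-gal; compounds titrated up to 46 uM final, 2 h at 37 C. GR nuclear translocation read as complemented b-gal luminescence after 1 h RT detection.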

For test [7], the target named is Mitogen-activated protein kinase 10 (Mus musculus) (UniProt Q61831). As to the kind of experiment: JNK3 AlphaScreen Assay (AID 530; active = well fitted curve in either direction with a large enough effect, not every such curve was filed as active;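 note: kinase came from lysate of stimulated human HepG2 cells; signal reports phosphorylation of biotinylated GST-cJun 1-79 at Ser73 with 10 µM ATP; % is set by controls: 0 for no effect and ±100 for the full control effect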). Particulars: JNK3 lysate, c-Jun phosphorylation; series mostly up to 57.1 µM. In outline: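 HepG2 lysate (IL-1b/TNFa pre-activated) + biotin-GST-cJun 1-79 + anti-pSer73 cJun; cpd titration, 15 min RT; ATP 10 uM start; Tris pH 7.6, MgCl2, DTT, vanadate; beads in EDTA buffer; AlphaScreen.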
In general terms: In Alpha technology, singlet oxygen from a donor bead excites a nearby acceptor bead.

Test [8] deals with 3',5'-cyclic-AMP phosphodiesterase 4B (Homo sapiens) (UniProt Q07343). As to the kind of experiment: qHTS Assay for Inhibitors of PDE-IV (AID 607; active = well fitted activation curve with a large enough effect in the main read-out, with a control signal flat, not every such curve was filed as active; note: % of control where 0% means no effect). Particulars: HEK293 ACTOne CNG channel cells, membrane potential fluorescence; series mostly up to 22.9 µM. In outline: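 The readout is membrane depolarisation from a cAMP-sensing CNG channel, detected with a potential dye at ex 535/em 590. Cells were HEK293-derived (endogenous PDE-IV) at 1000 cells/well, titrated up to 22.9 uM final.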
Sequence of 3',5'-cyclic-AMP phosphodiesterase 4B (Homo sapiens) (Q07343 whole entry, looked up): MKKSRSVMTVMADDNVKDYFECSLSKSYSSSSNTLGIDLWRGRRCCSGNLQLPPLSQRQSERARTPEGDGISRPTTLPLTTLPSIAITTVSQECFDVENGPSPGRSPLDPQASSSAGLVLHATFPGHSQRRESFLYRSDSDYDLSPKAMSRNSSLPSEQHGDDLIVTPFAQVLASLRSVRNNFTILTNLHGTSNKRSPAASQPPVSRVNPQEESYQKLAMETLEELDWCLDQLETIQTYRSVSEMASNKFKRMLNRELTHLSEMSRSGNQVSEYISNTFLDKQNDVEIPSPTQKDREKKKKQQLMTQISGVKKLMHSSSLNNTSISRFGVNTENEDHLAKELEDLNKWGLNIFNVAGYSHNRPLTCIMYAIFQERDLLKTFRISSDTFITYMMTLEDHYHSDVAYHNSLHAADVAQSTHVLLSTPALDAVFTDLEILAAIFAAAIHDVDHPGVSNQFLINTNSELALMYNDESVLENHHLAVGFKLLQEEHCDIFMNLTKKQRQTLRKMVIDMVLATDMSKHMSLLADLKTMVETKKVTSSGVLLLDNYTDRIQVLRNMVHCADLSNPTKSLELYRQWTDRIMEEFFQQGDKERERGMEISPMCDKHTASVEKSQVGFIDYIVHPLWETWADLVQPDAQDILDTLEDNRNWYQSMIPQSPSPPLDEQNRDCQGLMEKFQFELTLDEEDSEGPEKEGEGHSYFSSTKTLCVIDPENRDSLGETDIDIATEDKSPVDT
Background: Quantitative high-throughput screening tests each substance at several concentrations.

Test [9] concerns the target Cytochrome P450 3A4 (Homo sapiens) (UniProt P08684). The test can be described thus: qHTS Assay for Inhibitors and Substrates of Cytochrome P450 3A4 (AID 884). Note: potency is the fitted concentration of half-maximal effect; nearly all actives have a fitted effect of over 50% in size. Particulars: recombinant CYP3A4, Luciferin-PPXE luminescence; series mostly up to 57.1 µM. In outline:
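Luminescent readout of luciferin produced by CYP3A4 (20 nM) dealkylation of Luciferin-PPXE, 25 uM (its KM). NADPH-driven reaction ran 60 min at RT after 10 min compound preincubation; data scaled to 57 uM ketoconazole as 100% inhibition.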

Test [10] has the same target. As to the kind of experiment: qHTS Assay for Activators of Cytochrome P450 3A4 (AID 885). Note: nearly all actives have a fitted effect of over 65% in size. The settings on record: recombinant CYP3A4, Luciferin-PPXE luminescence, 60 min; series mostly up to 57.1 µM. In outline: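 Activators are scored by enhanced luminescence from CYP3A4 conversion of luciferin-PPXE (25uM, equal to KM) to luciferin, after 60 min at RT with an NADPH-regenerating system.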

Test [11] deals with Cytochrome P450 2C19 (Homo sapiens) (UniProt P33261). The test can be described thus: qHTS Assay for Inhibitors and Substrates of Cytochrome P450 2C19 (AID 899). Note: potency is the fitted concentration of half-maximal effect; nearly all actives have a fitted effect of over 60% in size. Particulars: recombinant CYP2C19, luciferin-H EGE luminescence; series mostly up to 57.1 µM. In outline:
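Luminescent read-out of luciferin formed from Luciferin-H EGE (10uM, equal to KM). Enzyme 5nM in 50mM KPO4; compound added, 10 min at 37C, then NADPH regenerating system for 60 min at 37C. Full inhibition defined by 57uM ketoconazole.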

Test [12] deals with Dual specificity protein kinase CLK4 (Homo sapiens) (UniProt Q9HAZ1). The test can be described thus: qHTS Assay for Inhibitors of CDC-like Kinase 4 (Kinase-Glo Assay) (AID 1770). Note: nearly all actives have a fitted effect of over 65% in size. Note: potency is the fitted concentration of half-maximal effect. The settings on record: recombinant Clk4, Kinase-Glo ATP depletion luminescence; series mostly up to 66.7 µM. In outline:
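Readout: Kinase-Glo luminescence from ATP left after a 4.5 h room-temperature reaction of 25 nM Clk4 with 100 uM RS peptide and 1 uM ATP (final). Buffer: 25 mM Tris pH 7.5, 10 mM MgCl2.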

Test [13] shares this target. The test can be described thus: qHTS Assay for Inhibitors of CDC-like Kinase 4 (ADP-Glo Assay) (AID 1771). Note: nearly all actives have a fitted effect of over 70% in size. Note: potency is the fitted concentration of half-maximal effect. Particulars: recombinant CLK4, ADP-Glo luminescence; series mostly up to 80 µM. In outline:
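In this ADP-Glo format, 1 uM ATP and 100 uM RS peptide served as substrates for 25 nM Clk4 in Mg2+/EGTA/DTT/Triton buffer; reactions ran 1 hr at room temperature before luminescent ADP quantification.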

Test [14] has the same target. The test can be described thus: qHTS Assay for Inhibitors of CDC-like Kinase 4 (ADP-FP Assay) (AID 1795). Note: nearly all actives have a fitted effect of over 60% in size. Note: potency is the fitted concentration of half-maximal effect. Particulars: Transcreener ADP fluorescence polarization; series mostly up to 50 µM. In outline:
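FP readout: Orange Transcreener ADP2 tracer (4 nM) plus ADP antibody, read after 30 min at room temperature. Kinase step: 6.25 nM Clk4, 100 uM RS peptide, 1 uM ATP, pH 7.5, 1 h.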

Test [15] deals with Ubiquitin carboxyl-terminal hydrolase 1 (Homo sapiens) (UniProt O94782). As to the kind of experiment: Inhibitors of USP1/UAF1: Pilot qHTS (AID 504865).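 Note: rhodamine fluorescence freed from ubiquitin-rhodamine substrate followed over time; top concentration of the series differs between compounds; % is set by controls: 0 for no effect and ±100 for the full control effect; nearly all actives have a fitted effect of over 35% in size.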 The settings on record: purified USP1/UAF1, Ub-rhodamine cleavage fluorescence; series mostly up to 54.9 µM. The method, boiled down: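 1nM USP1/UAF1 + cpd, 15 min RT; start w/ Ub-Rho 150nM final; kinetic FL 480/540 nm, 6 reads q60 s. Buffer 50mM HEPES pH 7.8, 0.5mM EDTA, 1mM TCEP, 0.01% Tween-20, 0.1 mg/ml BSA.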
Sequence of Ubiquitin carboxyl-terminal hydrolase 1 (Homo sapiens) (O94782 whole entry, looked up): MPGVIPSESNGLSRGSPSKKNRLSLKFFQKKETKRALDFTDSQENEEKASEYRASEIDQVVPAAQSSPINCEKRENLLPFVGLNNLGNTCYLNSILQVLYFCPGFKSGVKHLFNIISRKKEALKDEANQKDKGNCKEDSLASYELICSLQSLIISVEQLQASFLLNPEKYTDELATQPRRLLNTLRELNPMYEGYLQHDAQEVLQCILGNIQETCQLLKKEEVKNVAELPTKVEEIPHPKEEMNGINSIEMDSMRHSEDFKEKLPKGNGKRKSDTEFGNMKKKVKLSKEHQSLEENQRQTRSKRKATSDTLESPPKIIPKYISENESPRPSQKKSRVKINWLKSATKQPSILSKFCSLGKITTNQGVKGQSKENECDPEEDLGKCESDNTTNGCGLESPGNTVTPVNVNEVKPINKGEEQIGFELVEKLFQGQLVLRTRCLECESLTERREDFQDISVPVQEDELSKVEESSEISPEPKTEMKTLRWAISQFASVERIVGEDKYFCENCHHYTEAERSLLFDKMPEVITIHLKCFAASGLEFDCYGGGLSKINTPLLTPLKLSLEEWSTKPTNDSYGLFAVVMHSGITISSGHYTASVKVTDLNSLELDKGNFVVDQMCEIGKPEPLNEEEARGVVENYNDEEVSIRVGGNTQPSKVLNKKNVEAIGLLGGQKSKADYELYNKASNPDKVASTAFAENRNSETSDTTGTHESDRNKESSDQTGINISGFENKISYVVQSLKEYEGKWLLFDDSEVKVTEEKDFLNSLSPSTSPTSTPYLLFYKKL

A short description of test [16]: Primary qHTS for small molecule stabilizers of the endoplasmic reticulum resident proteome: Secreted ER Calcium Modulated Protein (SERCaMP) assay (AID 1508630). Note: % is set by controls: 0 for no effect and ±100 for the full control effect. The settings on record: SH-SY5Y GLuc-SERCaMP (Gaussia luciferase released on ER calcium loss) secretion, thapsigargin, luminescence; series mostly up to 38.4 µM. The method, boiled down:
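The SH-SY5Y reporter protocol was run at 3 concentrations up to 38.3 uM (primary) or 11 concentrations (follow-up): 16 h compound, 100 nM thapsigargin for 4 h, then extracellular luciferase luminescence.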

Test [17] concerns the target Cytochrome P450 2C9 (Homo sapiens) (UniProt P11712). As to the kind of experiment: qHTS Assay for Inhibitors and Substrates of Cytochrome P450 2C9 (AID 883). Note: % is set by controls: 0 for no effect and ±100 for the full control effect; nearly all actives have a fitted effect of over 60% in size. Particulars: recombinant CYP2C9, luciferin-H luminescence, 60 min; series mostly up to 57.1 µM. In outline: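 10nM CYP2C9 + 100uM Luciferin-H (=KM), 25mM KPO4; cpd 10 min 37C; NADPH regen, 60 min 37C; stop/detect with P450 Glo-Buffer 20 min; luminescence. Norm. to 57uM sulphaphenazole as full inhibition.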

A short description of test [18]: qHTS Assay for Identification of Small Molecule Agonists for Hypoxia Response Element Signaling Pathway (AID 914; active = well fitted activation curve with a large enough effect in the signal ratio, with a control signal flat, not every such curve was filed as active; the % refers to the signal ratio; note: potency is the fitted concentration of half-maximal effect). Particulars: ME-180 (cervical carcinoma) HRE-bla reporter, beta-lactamase ratio, CoCl2, 17 h; activation: stronger effect = higher value. The method, boiled down: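 Positive modulation of EC50 CoCl2-induced hypoxia response element signaling is measured in ME-180 cells with a beta-lactamase reporter. Compounds are titrated, incubation runs 17 hours, and %Activity derives from the blue/green ratio.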

Sequence of Dual specificity protein kinase CLK4 (Homo sapiens) (Q9HAZ1 whole entry, looked up): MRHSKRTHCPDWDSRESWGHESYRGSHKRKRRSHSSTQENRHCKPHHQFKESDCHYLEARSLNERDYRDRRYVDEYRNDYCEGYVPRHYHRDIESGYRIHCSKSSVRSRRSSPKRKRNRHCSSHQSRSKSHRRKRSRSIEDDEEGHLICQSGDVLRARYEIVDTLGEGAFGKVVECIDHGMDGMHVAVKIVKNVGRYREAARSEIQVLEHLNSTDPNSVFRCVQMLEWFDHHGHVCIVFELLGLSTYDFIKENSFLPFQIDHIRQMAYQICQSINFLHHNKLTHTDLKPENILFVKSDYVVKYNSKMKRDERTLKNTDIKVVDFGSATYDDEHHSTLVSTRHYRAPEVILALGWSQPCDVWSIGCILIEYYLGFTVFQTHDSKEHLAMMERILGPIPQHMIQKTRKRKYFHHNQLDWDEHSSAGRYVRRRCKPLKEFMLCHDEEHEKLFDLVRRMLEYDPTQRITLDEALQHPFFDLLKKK
Sequence of Cytochrome P450 3A4 (Homo sapiens) (P08684 whole entry, looked up): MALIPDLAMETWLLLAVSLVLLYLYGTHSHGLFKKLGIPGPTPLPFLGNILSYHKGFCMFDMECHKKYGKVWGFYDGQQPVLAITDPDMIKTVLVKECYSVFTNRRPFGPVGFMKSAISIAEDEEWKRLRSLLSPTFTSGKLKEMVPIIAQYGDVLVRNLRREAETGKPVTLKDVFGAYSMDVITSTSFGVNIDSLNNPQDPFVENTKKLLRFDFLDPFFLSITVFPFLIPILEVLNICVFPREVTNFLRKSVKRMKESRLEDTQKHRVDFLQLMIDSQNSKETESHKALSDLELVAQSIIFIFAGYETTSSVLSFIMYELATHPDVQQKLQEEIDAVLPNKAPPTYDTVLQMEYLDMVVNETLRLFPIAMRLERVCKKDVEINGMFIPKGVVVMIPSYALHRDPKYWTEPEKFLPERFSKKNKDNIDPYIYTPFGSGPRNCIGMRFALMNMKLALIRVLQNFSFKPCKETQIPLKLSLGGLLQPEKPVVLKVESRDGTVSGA
Sequence of Cytochrome P450 1A2 (Homo sapiens) (P05177 whole entry, looked up): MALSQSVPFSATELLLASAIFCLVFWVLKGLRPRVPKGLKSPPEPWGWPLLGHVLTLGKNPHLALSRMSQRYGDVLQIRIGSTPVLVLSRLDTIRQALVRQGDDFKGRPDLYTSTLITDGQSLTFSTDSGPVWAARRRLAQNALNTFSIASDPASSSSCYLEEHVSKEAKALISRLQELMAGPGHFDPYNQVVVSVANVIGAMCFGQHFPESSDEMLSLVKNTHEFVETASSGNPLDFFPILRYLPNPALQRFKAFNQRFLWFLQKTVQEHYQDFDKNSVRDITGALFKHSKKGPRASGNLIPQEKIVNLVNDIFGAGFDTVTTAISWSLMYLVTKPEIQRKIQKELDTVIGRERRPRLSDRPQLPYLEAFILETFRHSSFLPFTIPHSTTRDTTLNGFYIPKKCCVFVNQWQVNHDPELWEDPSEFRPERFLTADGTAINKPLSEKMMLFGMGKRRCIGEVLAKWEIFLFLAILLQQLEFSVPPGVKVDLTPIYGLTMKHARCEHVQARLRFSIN
Sequence of Cytochrome P450 2C19 (Homo sapiens) (P33261 whole entry, looked up): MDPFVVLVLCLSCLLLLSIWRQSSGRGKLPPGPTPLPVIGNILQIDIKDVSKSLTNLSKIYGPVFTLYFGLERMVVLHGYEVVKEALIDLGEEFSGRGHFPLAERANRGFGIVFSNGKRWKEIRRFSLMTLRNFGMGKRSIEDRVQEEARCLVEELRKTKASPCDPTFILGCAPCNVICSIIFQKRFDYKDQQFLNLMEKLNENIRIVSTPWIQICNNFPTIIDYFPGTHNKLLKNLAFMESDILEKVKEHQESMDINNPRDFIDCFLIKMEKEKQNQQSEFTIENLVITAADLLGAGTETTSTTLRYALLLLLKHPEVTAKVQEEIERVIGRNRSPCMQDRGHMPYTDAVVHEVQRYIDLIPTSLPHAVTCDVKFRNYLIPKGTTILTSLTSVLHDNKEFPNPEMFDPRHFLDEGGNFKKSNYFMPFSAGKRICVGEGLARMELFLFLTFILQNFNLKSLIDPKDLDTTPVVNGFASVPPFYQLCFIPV

On to `COc1cccc(-c2ccc3ncnc(N(C)C)c3c2)c1`, for which the Potency in test [1] is above 11.4 µM; in test [2], 0.794 µM (active); in test [5], above 46 µM; in test [6], above 46 µM; in test [9] it was 7.94 µM (active); in [11], 3.16 µM (active). Further, the Potency was 4.47 µM (active) in test [12], 3.16 µM (active) in test [13] and 2.51 µM (active) in test [14]. Besides, the activity change, negative = inhibition in test [3] was 27.5%. Also, in test [4], the activity, negative = inhibition is -13.9%. Also, the Potency entry in test [7], in test [8], in test [10] and in test [15] was “inactive” in each case. Moreover, the outcome in [16] was inactive.
`CCNc1ncc2nc(-c3ccc(OC)cc3)c(=O)n(Cc3ccc(F)cc3)c2n1`: the Potency in test [1] was above 11.4 µM; in [5], above 9.22 µM; in test [6] it was above 46 µM; in test [18], 1.26 µM (active). Also, the Potency entry in test [2], in test [7], in test [17], in test [12], in test [13] and in test [14] was “inactive” in each case. In test [15], the Potency entry is “inactive”. For the same compound, the result in test [16] was inactive.
As to `COc1cccc(Nc2ncc3nc(CCc4ccccc4)c(=O)n(Cc4cccs4)c3n2)c1`, the Potency in test [1] was above 11.4 µM; in [2], 3.16 µM (active); in test [5] it was above 9.22 µM; in test [6] it was above 46 µM. Further, in test [4], the activity, negative = inhibition was -28.9%. Further, the Potency entry in test [7], in test [8], in test [10], in test [12], in test [13] and in test [14] was “inactive” throughout. The Potency entry in test [15] was “inactive”. The result in test [16] was inactive.
In the case of `CN(C)c1ncc2nc(-c3ccc(F)cc3)c(=O)n(CCc3ccccc3)c2n1`, the Potency in [1] is above 11.4 µM; in test [2] it was 2.51 µM (active); in [5] it was above 9.22 µM; in test [6], above 46 µM; in test [18], 1 µM (active). In addition, in test [3], the activity change, negative = inhibition is 162% [activator] (active). Further, the Potency entry in [8], in [12], in test [13], in test [14] and in test [15] was “inactive” throughout. In addition, the result in test [16] was inactive.
On to `COc1ccc(-c2nc3cnc(OC)nc3n(CCc3ccccc3)c2=O)cc1`, for which the Potency is above 11.4 µM in [1], 6.31 µM (active) in test [2], above 9.22 µM in test [5] and above 46 µM in test [6]. Also, the activity change, negative = inhibition in test [3] is 1.97%. Also, in [4], the activity, negative = inhibition was 2.61%. For the same compound, the Potency entry in [7], in [10], in test [12], in [13], in test [14] and in test [15] was “inactive” each time. Moreover, the outcome in test [16] was inactive.
In the case of `COc1cccc(Cn2c(=O)c(-c3cccs3)nc3cnc(OC)nc32)c1`, the Potency was above 11.4 µM in test [1], 3.16 µM (active) in test [2], above 9.22 µM in test [5] and above 46 µM in [6]. The activity change, negative = inhibition in [3] was 25.8%. Besides, the Potency entry in test [10], in test [12], in test [13], in test [14] and in [15] was “inactive” in each case. In test [16], the result was inactive.
In the case of `N#CCCn1c(=O)c(-c2cccs2)nc2cnc(Nc3ccccc3)nc21`, the Potency in test [1] was above 11.4 µM; in test [2], 5.01 µM (active); in [5], above 9.22 µM; in [6], above 46 µM. In test [3], the activity change, negative = inhibition is -22.7%. Besides, the activity, negative = inhibition in test [4] was -25%. Besides, the Potency result in test [7], in test [8], in test [10], in test [12], in test [13] and in [14] was “inactive” throughout. Further, the Potency entry in test [15] was “inactive”. For the same compound, in [16], the result was inactive.
